# The campaign covered roughly 310,000 compounds. About 14,000 (4.5%) showed an effect of 50% or more. The effect is printed as a negative number. The full list was thinned out, with strong results kept by preference.
# Target: human ether-à-go-go-related gene (hERG) potassium channel (human, UniProt Q12809)
# Experiment: primary screen, population patch clamp on CHO cells stably expressing hERG; higher = less effect of the substance
# 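Further: peak tail current of the secondary pulse compared with the same well before compound.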
# human ether-à-go-go-related gene (hERG) potassium channel, sequence (Q12809 whole entry, looked up): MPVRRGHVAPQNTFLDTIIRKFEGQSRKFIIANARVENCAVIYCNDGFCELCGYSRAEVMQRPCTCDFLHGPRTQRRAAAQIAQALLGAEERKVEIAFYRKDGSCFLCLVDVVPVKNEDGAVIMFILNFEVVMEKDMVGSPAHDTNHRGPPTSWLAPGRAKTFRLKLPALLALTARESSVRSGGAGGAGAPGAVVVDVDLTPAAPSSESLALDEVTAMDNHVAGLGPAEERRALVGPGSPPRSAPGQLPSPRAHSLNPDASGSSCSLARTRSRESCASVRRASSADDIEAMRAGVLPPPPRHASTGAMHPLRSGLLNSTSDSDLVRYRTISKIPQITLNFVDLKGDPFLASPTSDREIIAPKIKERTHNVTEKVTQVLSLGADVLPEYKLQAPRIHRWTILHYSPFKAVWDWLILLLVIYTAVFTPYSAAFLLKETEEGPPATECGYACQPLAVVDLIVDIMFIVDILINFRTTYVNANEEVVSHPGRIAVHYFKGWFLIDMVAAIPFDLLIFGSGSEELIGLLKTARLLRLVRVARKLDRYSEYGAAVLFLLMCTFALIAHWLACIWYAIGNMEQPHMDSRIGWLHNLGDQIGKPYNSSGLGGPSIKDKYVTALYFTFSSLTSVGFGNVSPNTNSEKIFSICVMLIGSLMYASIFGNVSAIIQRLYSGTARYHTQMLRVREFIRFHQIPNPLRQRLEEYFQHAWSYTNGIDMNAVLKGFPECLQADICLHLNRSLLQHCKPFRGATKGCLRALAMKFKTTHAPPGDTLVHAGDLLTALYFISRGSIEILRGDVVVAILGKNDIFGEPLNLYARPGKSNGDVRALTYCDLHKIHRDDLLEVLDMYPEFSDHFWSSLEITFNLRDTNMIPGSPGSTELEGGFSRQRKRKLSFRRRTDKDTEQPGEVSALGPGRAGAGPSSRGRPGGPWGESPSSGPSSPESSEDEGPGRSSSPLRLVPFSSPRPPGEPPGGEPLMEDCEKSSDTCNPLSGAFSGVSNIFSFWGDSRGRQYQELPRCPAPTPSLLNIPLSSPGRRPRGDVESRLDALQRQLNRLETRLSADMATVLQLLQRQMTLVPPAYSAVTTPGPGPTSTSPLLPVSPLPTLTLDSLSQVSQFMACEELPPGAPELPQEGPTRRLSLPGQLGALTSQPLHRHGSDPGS
row,Structure (SMILES),"hERG current change (%, negative = inhibition) at 10uM"
1,Cc1cc(CN(C)C)c(OC(=O)N(C)C)cc1C.Cl,16.1%
2,Cc1c(Br)c([N+](=O)[O-])nn1CCCC(=O)NC(C)c1ccccc1 (centres unmarked),-16.2%
3,CC1CCN(S(=O)(=O)c2cccc(C(=O)N3CCN(c4ccc(F)cc4)CC3)c2)CC1,-65.4%
4,CCCCN(C)CCNC(=O)c1cc2cc3ccc(OC)cc3nc2o1,-43%
5,COc1ccccc1CNCC(O)(c1ccc(Cl)cc1)c1ccc(Cl)cc1,-13.7%
6,Cc1sc2ncnc(N3CCC(C(=O)Nc4cc(Cl)ccc4Cl)CC3)c2c1C,4.42%
7,Cc1ccc(C(=O)N/C(=C\c2ccco2)C(=O)NCCCN2CCOCC2)cc1C,-12.7%
8,CC(C)CNC(=S)NC(=O)c1ccc(Cl)cc1Cl,3.88%
9,Cc1ccc(-c2nn3nnnc3c3ccccc23)cc1,14.3%
10,CCOc1cccc(CN2CCCC(N3CCc4cc(OC)c(OC)cc4C3)C2)c1O (centres unmarked),-39.3%
11,CCOCCCNC(=S)Nc1ccc2nc(N3CCCC3)cc(C)c2c1,-73.3%
12,COc1cccc(N2CCN(C(=S)Nc3ccccc3)CC2)c1,19%
13,Nc1c2c(nc3ccccc13)CCN(Cc1ccccc1)C2,-56.1%
14,O=C(Cn1c(=O)oc2ccccc21)Nc1ccccc1C(F)(F)F,21.6%
15,Cn1c(CCn2ccccc2=O)nc2cc(NC(=O)COc3ccccc3)ccc21,-40.6%
16,COc1ccc(CCNC(=S)Nc2cccc(C)c2)cc1,-8.64%
17,O=C(c1ccco1)N1CCN(Cc2nnc(-c3cccc(Cl)c3)o2)CC1,-45.9%
18,COc1ccc(OC)c(S(=O)(=O)Nc2cccc3ccc(O)cc23)c1,6%
19,CCCCOP(=O)(c1ccc(N(C)C)cc1)C(O)c1ccc(C(C)C)cc1 (centres unmarked),-13%
20,O=c1c2ccccc2ncn1-c1ccc(Br)cc1[N+](=O)[O-],-61.4%
21,Cl.O=C(c1cccs1)c1coc2ccc(O)c(CN(CCO)CCO)c12,-41%
22,CC1CN(CC(O)COc2ccc(C(=O)c3ccccc3)cc2)CC(C)O1 (centres unmarked),-63.3%
23,N/C(=N\OC(=O)COc1ccc2ccccc2c1)c1ccccn1,-1.39%
24,CN1C2C=C(N(CCc3c[nH]c4ccccc34)C(=O)c3ccc(Cl)cc3)CC1CC2.Cl (centres unmarked),-67%
25,COc1ccc(/C(N)=N/OC(=O)c2ccc(C)c([N+](=O)[O-])c2)cc1,-6.61%
26,C=C(c1ccccc1O)n1ccnc1,27.8%

# From article PMC4336329 (PLoS ONE, 2015)
